# Records with an inconclusive call do not appear. Active and inactive are the calls of the source. How the source made its calls: active means hit-call score of the fitted dose curve at least 0.9, where 1 is the maximum; inconclusive means response in the unintended direction; inactive means score below 0.9.
# Key:
# [1] = Tanguay_ZF_120hpf_EYE_legacy: (Legacy) Oregon State University Tanguay Lab 120 Hour Post-fertilization zebrafish Assay for Eye Malformation (AID 2283636);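 further: binary presence or absence of eye malformation scored by brightfield in 120 hpf larvae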
# Outline: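 Dechorionated wild-type Tropical 5D zebrafish embryos were exposed statically from 6 hpf, one per well, to 120 hpf at 28C in sealed, foil-covered plates with 0.64% DMSO. Eye malformation was scored present/absent by brightfield microscopy against DMSO controls.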
# [2] = Tanguay_ZF_120hpf_SNOU_legacy: (Legacy) Oregon State University Tanguay Lab 120 Hour Post-fertilization zebrafish Assay for Snout Malformation (AID 2283637)
# Outline: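 Tropical 5D wild-type zebrafish embryos, dechorionated with pronase at 4 hpf, were exposed singly from 6 hpf to 120 hpf statically at 28C in 0.64% DMSO. Snout malformation was scored present/absent by brightfield microscopy, fitted against DMSO.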
# [3] = Tanguay_ZF_120hpf_JAW_legacy: (Legacy) Oregon State University Tanguay Lab 120 Hour Post-fertilization zebrafish Assay for Jaw Malformation (AID 2283638);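 on AC50: active means more embryos with jaw malformation than DMSO controls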
# Outline: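 Wild-type 5D embryos, chorion removed at 4 hpf, dosed singly from 6 hpf; 28C static, sealed, foil-covered, to 120 hpf. Endpoint: jaw defect yes/no (brightfield); mortality excludes scoring.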
# [4] = Tanguay_ZF_120hpf_OTIC_legacy: (Legacy) Oregon State University Tanguay Lab 120 Hour Post-fertilization zebrafish Assay for Otic Vesicle Malformation (AID 2283639)
# Outline: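 Otic vesicle malformation is read as a yes/no morphology call at 120 hpf. Exposure is static at 28C with 0.64% (vol/vol) DMSO; embryos that die are excluded from non-mortality endpoints.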
# [5] = Tanguay_ZF_120hpf_BRAI_legacy: (Legacy) Oregon State University Tanguay Lab 120 Hour Post-fertilization zebrafish Assay for Brain Malformation (AID 2283641)
# Outline: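 Static exposure of staged wild-type embryos until 120 hpf, kept at 28C with light excluded and final DMSO of 0.64% (vol/vol). Presence or absence of brain malformation was noted under brightfield; mortality precluded scoring.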
# [6] = Tanguay_ZF_120hpf_SOMI_legacy: (Legacy) Oregon State University Tanguay Lab 120 Hour Post-fertilization zebrafish Assay for Somite Malformation (AID 2283647)
# Outline: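 Somitogenesis defects are recorded as binary calls in whole larvae at 120 hpf after continuous static chemical exposure starting at 6 hpf in dechorionated 5D embryos. DMSO serves as negative control and baseline.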
# [7] = Tanguay_ZF_120hpf_CFIN_legacy: (Legacy) Oregon State University Tanguay Lab 120 Hour Post-fertilization zebrafish Assay for Caudal Fin Malformation (AID 2283649)
# Outline: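 Single dechorionated 5D wild-type embryos are dosed at 6 hpf (final DMSO 0.64%) and held statically at 28C. Caudal fin malformation is recorded as present or absent at 120 hpf under brightfield, excluding dead embryos.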
# [8] = Tanguay_ZF_120hpf_PIG_legacy: (Legacy) Oregon State University Tanguay Lab 120 Hour Post-fertilization zebrafish Assay for Pigmentation Malformation (AID 2283650)
# Outline: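 Tropical 5D wild-type zebrafish embryos, dechorionated with pronase at 4 hpf, were exposed singly from 6 hpf to 120 hpf statically at 28C in sealed, dark plates with 0.64% DMSO; pigmentation scored present/absent by brightfield microscopy, fitted against DMSO.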
# [9] = Tanguay_ZF_120hpf_CIRC_legacy: (Legacy) Oregon State University Tanguay Lab 120 Hour Post-fertilization zebrafish Assay for Circulatory Malformation (AID 2283651)
# Outline: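 Using wild-type Tropical 5D zebrafish, we exposed dechorionated embryos from 6 to 120 hpf in embryo medium with 0.64% DMSO. Circulatory defects were scored as present or absent; 5uM trimethyltin chloride served as positive control.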
# [10] = Tanguay_ZF_120hpf_SWIM_legacy: (Legacy) Oregon State University Tanguay Lab 120 Hour Post-fertilization zebrafish Assay for Swim Bladder Malformation (AID 2283654);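 further: swim bladder malformation in each larva scored yes or no under brightfield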
# Outline: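 Dechorionated Tropical 5D wild-type embryos, placed singly from 6 hpf, were statically exposed at 28C to 120 hpf with 0.64% DMSO final; swim bladder malformation was scored present/absent by brightfield microscopy, gain of signal relative to DMSO controls.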
# [11] = Tanguay_ZF_120hpf_TRUN_legacy: (Legacy) Oregon State University Tanguay Lab 120 Hour Post-fertilization zebrafish Assay for Truncated Body (AID 2283655)
# Outline: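 Single dechorionated zebrafish embryos received test chemical from 6 hpf in 0.64% DMSO, kept at 28C. At 120 hpf, brightfield inspection noted any truncated body.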
# [12] = Tanguay_ZF_120hpf_NC_legacy: (Legacy) Oregon State University Tanguay Lab 120 Hour Post-fertilization zebrafish Assay for Notochord and Tail Malformation (AID 2283656)
# Outline: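 Dechorionated 5D zebrafish, 1/well from 6 hpf; static exposure to 120 hpf, 28C, sealed, dark; final DMSO 0.64% v/v. NC scored binary (present/absent); dead embryos not scored. Fit vs DMSO baseline, gain direction.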
# [13] = Tanguay_ZF_120hpf_PFIN_legacy: (Legacy) Oregon State University Tanguay Lab 120 Hour Post-fertilization zebrafish Assay for Pectoral Fin Malformation (AID 2283648);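 further: each larva judged yes or no for fin defect by brightfield with dead larvae skipped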
# Outline: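 Tropical 5D wild-type embryos, dechorionated with pronase at 4 hpf, were placed singly in wells at 6 hpf and statically exposed until 120 hpf at 28C, sealed and dark, with 0.64% (vol/vol) final DMSO; pectoral fin malformation scored present/absent.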
# [14] = test system: Thyroperoxidase (TPO), gene 54314; assay: CCTE_Simmons_AUR_rTPO: CCTE's Amplex UltraRed Assay for Thyroperoxidase (TPO) Inhibition, Simmons Lab (AID 2283662);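 on AC50: potency for loss of signal meaning inhibition of peroxidase activity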
# Outline: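 Rat thyroid microsomal TPO + 25 uM AUR in 200 mM K phosphate; cpd 5 nM–87.5 uM [final], 8 conc, 0.5% DMSO; 300 uM H2O2 starts rxn; 37C dark 30 min; endpoint FI 544/590 nm; n=3.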
# [15] = CCTE_Simmons_CellTiterGLO_HEK293T: Viability Assessment in CCTE's Assays for Thyroperoxidase (TPO) Inhibition, Simmons Lab (AID 2283665);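 further: cells exposed to compound for 24 h before readout; actives reduce ATP signal below DMSO vehicle meaning cytotoxicity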
# Outline: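 Cytotoxicity counter-screen: human HEK293T cells in low-serum (1% FBS) medium receive test chemical, 5 nM to 87.5 uM final, for 24 h; ATP is quantified by luciferase luminescence.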
# [16] = Tanguay_ZF_120hpf_PE_legacy: (Legacy) Oregon State University Tanguay Lab 120 Hour Post-fertilization zebrafish Assay for Pericardial Edema (AID 2283640)
# Outline: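 Zebrafish larvae are exposed from early development to 120 hpf at 28C, with 0.64% DMSO final. Each surviving larva receives a yes/no pericardial edema call by brightfield imaging, analysed relative to the DMSO baseline.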
structure (smiles),measurement,setting,value
O=C(O)Cn1c(=O)n(Cc2ccc(Br)cc2F)c(=O)c2ccc(Cl)cc21,outcome,[1],inactive
same,outcome,[2],inactive
same,outcome,[3],inactive
same,outcome,[4],inactive
same,outcome,[5],inactive
same,outcome,[6],inactive
same,outcome,[7],inactive
same,outcome,[8],inactive
same,outcome,[9],inactive
same,outcome,[10],inactive
same,outcome,[11],inactive
same,outcome,[12],inactive
Cc1c2ccccc2c(C)c2c1ccc1ccccc12,outcome,[1],inactive
same,outcome,[2],inactive
same,outcome,[3],inactive
same,outcome,[4],inactive
same,outcome,[5],inactive
same,outcome,[6],inactive
same,outcome,[13],inactive
same,AC50,[7],25.8 µM (active)
same,outcome,[8],inactive
same,outcome,[9],inactive
same,outcome,[11],inactive
same,outcome,[12],inactive
same,outcome,[14],inactive
same,AC50,[15],17.2 µM (active)
CCCCCCCCOC(=O)c1cc(O)c(O)c(O)c1,outcome,[1],inactive
same,outcome,[2],inactive
same,outcome,[3],inactive
same,outcome,[4],inactive
same,outcome,[16],inactive
same,outcome,[5],inactive
same,outcome,[6],inactive
same,outcome,[7],inactive
same,outcome,[8],inactive
same,outcome,[9],inactive
same,outcome,[10],inactive
same,outcome,[11],inactive
same,outcome,[12],inactive
same,AC50,[14],0.921 µM (active)
same,AC50,[15],7.69 µM (active)
O=C1CCC(C2CCCCC2)CC1,outcome,[1],inactive
same,outcome,[2],inactive
same,outcome,[3],inactive
same,outcome,[4],inactive
same,outcome,[16],inactive
same,outcome,[5],inactive
same,outcome,[7],inactive
same,outcome,[8],inactive
same,outcome,[9],inactive
same,outcome,[10],inactive
same,outcome,[11],inactive
same,outcome,[12],inactive
same,outcome,[14],inactive
same,AC50,[15],43.8 µM (active)
O=c1ccc2ccccc2o1,outcome,[1],inactive
same,outcome,[2],inactive
same,outcome,[3],inactive
same,outcome,[4],inactive
same,outcome,[5],inactive
same,outcome,[6],inactive
same,outcome,[13],inactive
same,outcome,[7],inactive
same,outcome,[8],inactive
same,outcome,[9],inactive
same,outcome,[11],inactive
same,outcome,[12],inactive
CCN(Cc1cccc(S(=O)(=O)O)c1)c1ccc(C(=C2C=CC(=[N+](CC)Cc3cccc(S(=O)(=O)O)c3)C=C2)c2ccccc2S(=O)(=O)[O-])cc1,outcome,[1],inactive
same,outcome,[2],inactive
same,outcome,[3],inactive
same,outcome,[4],inactive
same,outcome,[16],inactive
same,outcome,[6],inactive
same,outcome,[7],inactive
same,outcome,[8],inactive
same,outcome,[9],inactive
same,outcome,[11],inactive
same,AC50,[14],19.2 µM (active)
same,AC50,[15],4.21 µM (active)
CC(C)(O)c1ccc(CNC(=O)c2cccnc2Oc2ccc3nonc3c2)cc1,outcome,[1],inactive
same,outcome,[2],inactive
same,outcome,[3],inactive
same,outcome,[4],inactive
same,outcome,[16],inactive
same,outcome,[5],inactive
same,outcome,[6],inactive
same,outcome,[7],inactive
same,outcome,[9],inactive
same,outcome,[10],inactive
same,outcome,[11],inactive
CCCCOC(=O)c1ccc(O)cc1,AC50,[1],41.1 µM (active)
same,AC50,[2],24.9 µM (active)
same,AC50,[3],29.5 µM (active)
same,AC50,[4],46.5 µM (active)
same,AC50,[5],11.1 µM (active)
same,AC50,[6],63.7 µM (active)
same,AC50,[7],50.2 µM (active)
same,AC50,[8],36.9 µM (active)
same,AC50,[9],40.3 µM (active)
same,AC50,[10],46 µM (active)
same,AC50,[11],21 µM (active)
same,outcome,[12],inactive
c1ccc2n[nH]nc2c1,outcome,[1],inactive
same,outcome,[2],inactive
same,outcome,[3],inactive
same,outcome,[4],inactive
same,outcome,[5],inactive
same,outcome,[6],inactive
same,outcome,[7],inactive
same,outcome,[8],inactive
same,outcome,[9],inactive
same,outcome,[10],inactive
same,outcome,[11],inactive
same,outcome,[12],inactive

# Source: PubChem BioAssay (EPA / NIEHS)
